# From PubChem BioAssay AID504329 (Southern Research Specialized Biocontainment Screening …, 2011)
# The whole screen tested about 340,000 compounds, of which about 1,000 (0.29%) were called active. No stated cut-off is given here; in the data, inconclusive means inhibition above about 27% without an active follow-up result; inactive means below that. A selection follows. Entries with a potency or affinity are not part of this list.
# Assay: H1N1 influenza NS1A inhibitors, functional cell based assay (AID 504329)
# Details: percent inhibition, at 12.5 µM, active compounds read high
row,SMILES,inhibition
1,O=[N+]([O-])c1ccc2c(c1N1CCCCC1)=NC1(CCCCC1)[N+]=2[O-],-7.13% (inactive)
2,CCCCNc1nc(N)ncc1[N+](=O)[O-],-2.32% (inactive)
3,CCCCNc1c([N+](=O)[O-])cc(C(=O)O)cc1[N+](=O)[O-],25.7% (inactive)
4,[O-][N+]1=c2ccc(Nc3ccccc3)cc2=NC12CCCCC2,16.6% (inactive)
5,Cc1noc(C)c1S(=O)(=O)N1CCC(C(=O)O)CC1,-5.05% (inactive)
6,CC1(C)CC(CCN)(Cc2ccccc2Cl)CCO1 (stereo unspecified),-1.58% (inactive)
7,COc1ccccc1N1CCN(C(=O)c2c(-c3c(F)cccc3Cl)noc2C)CC1,-1.81% (inactive)
8,O=C1C(Cl)=C(N2CCCCC2)C(=O)N1c1ccccc1Cl,-3.44% (inactive)
9,CN1CCN(c2cccc3c2C(=O)c2ccccc2C3=O)CC1,4.2% (inactive)
10,O=C1c2ccccc2C(=O)c2cc(N3CCCCC3)ccc21,-3.43% (inactive)
11,Nc1ccccc1N1CCOCC1,0.99% (inactive)
12,N#Cc1c(Cl)cccc1N1CCCC1,-9.33% (inactive)
13,O=C1c2ccccc2-c2onc3ccc(Oc4ccccc4)c1c23,11.9% (inactive)
14,O=C1c2ccccc2-c2c1cccc2C(=O)N1CCOCC1,-11.9% (inactive)
15,CCOc1ccc2noc3c2c1C(=O)c1ccccc1-3,7.74% (inactive)
16,O=C(N1CCCC1)C12CC3CC(CC(C3)C1)C2,-8.92% (inactive)

row,SMILES,inhibition
1,CCCOc1ccc(C(=O)OCC(=O)c2c(N)n(C)c(=O)n(C)c2=O)cc1OCC,-1.83% (inactive)
2,CCN(CC(=O)NC(=O)NCc1ccccc1)CC(=O)Nc1cc(Cl)ccc1C,-8.38% (inactive)
3,CC(C)Cn1c(N)c(C(=O)COC(=O)c2c(F)cccc2F)c(=O)n(C)c1=O,-5.45% (inactive)
4,Cc1ccc(CCNC(=O)c2ccc(CS(=O)(=O)Cc3ccc(F)cc3)o2)cc1,2.69% (inactive)
5,O=C(NNc1cccc([N+](=O)[O-])c1)/C(=C\c1cccnc1)NC(=O)c1ccccc1,9.25% (inactive)
6,COc1cc(CN(CC(C)C)S(=O)(=O)c2ccccc2Br)cc(OC)c1,-4.89% (inactive)
7,Cc1ccc(NC(=O)c2cccc(S(=O)(=O)NCc3ccccc3)c2)nc1,-4.84% (inactive)
8,CCN(CC(=O)Nc1ccccc1OC)C(=O)CSCc1ccc(C)cc1,1.31% (inactive)
9,COc1cc(-c2nc(CN3CCN(CC(C)C)C(=O)[C@@H]3C)c(C)o2)ccc1F,8.73% (inactive)
10,CC(=O)N(C)c1ccc(N2CCOCC2)c2c1C(=O)c1ccccc1C2=O,16.8% (inactive)
11,CC(=C1C(=O)c2ccccc2C1=O)N1CCN(Cc2ccccc2)CC1,-9.47% (inactive)
12,CCNc1ccccc(-c2ccc3ccccc3n2)c1=O,-10% (inactive)
13,COc1ccccc1N1CCN(Cc2ccccc2)CC1,-11.8% (inactive)
14,O=C1c2ccccc2-c2onc3ccc(NCc4ccco4)c1c23,26% (inactive)
15,O=C1C=C(N2CCOCC2)c2ccccc2C1=O,-1.26% (inactive)
